esBAF inh: Bmi1 luciferase reporter increase in mESCs, primary screen, esBAF inhibitor project, mouse ES cells, Bmi1 luciferase knock-in, single point | 24 h; 100% = twice the neutral-well signal | reporter increase, % at 12.5 µM | 350,000 tested, 2% active | AID 602393, 2012; in the data active = activation above about 40%;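 note: 0% = median of the plate's neutral control wells and 100% = double that signal; a rise in the Bmi1 reporter signal indicates esBAF inhibition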
hgDAF-12 ag: H. glycines DAF-12 receptor agonists, primary screen, cell-based, luminescence, HEK293, GAL4 fusion, UAS-luciferase | Nuclear hormone receptor DAF-12 (Heterodera glycines), GAL4 fusion | HEK293 GAL4-hgDAF12 UAS-luciferase reporter, agonist luminescence; normalized to butyrate control | activation, % at 6.8 µM | 370,000 tested, 1.8% active;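 active = activation above a cutoff set at the mean of all screened compounds plus 3 SD, cut at about 10% in these data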;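 note: 0% = DMSO wells and 100% = sodium butyrate wells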
Wnt bcat act: Wnt/beta-catenin pathway activators, primary screen, cell-based, plate reader, single point. Wnt/beta-catenin reporter cell assay, activator. activation, % at 9.35 µM. 300,000 tested, 1.2% active. AID 743398, 2014; in the data active = activation above about 30%, passing the limit was not always enough;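 note: 0% = neutral control wells and 100% = positive control wells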
hcDAF12 agonist: H. contortus DAF-12 nuclear receptor activators, primary screen, cell-based, luminescence, HEK293, lit1-tk-luc reporter. HEK293 hcDAF-12 lit1-tk-luc reporter; 0% DMSO, 100% Δ7-dafachronic acid. activation, % at 6.8 µM. 370,000 tested, 1.4% active;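 active = activation above the mean of all tested compounds plus 3 SD, cut at about 5.5% in these data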;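 note: 100% = response to 3 µM Δ7-dafachronic acid high control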
ssDAF-12 act: S. stercoralis DAF-12 nuclear receptor activators, primary screen, cell-based, luminescence, HEK293, GRIP1 co-expression, lit1-tk-luc. 370,000 tested, 1% active. Nuclear hormone receptor DAF-12 (Strongyloides stercoralis). HEK293 ssDAF-12/GRIP1 lit1-tk-luc reporter; % of 3 µM dafachronic acid response. activation, % at 6.8 µM;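 active = activation above the mean over all tested compounds plus 3 SD, cut at about 0.9% in these data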;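 note: 0% = DMSO-only wells and 100% = 3 µM delta7-dafachronic acid wells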
DAX1 StAR inh: DAX1 (NR0B1) inhibitors on StAR promoter, primary screen, cell-based, luminescence, SF-1 (NR5A1), full-length DAX-1; inhibition, % at 6.8 µM; HEK293T StAR-luciferase reporter, SF-1/DAX-1 repression relief; 370,000 tested, 1.1% active; AID 652010, 2013;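 active = inhibition above the mean over all tested compounds plus 3 SD, cut at about 3.6% in these data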;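 note: 0% = DAX-1 cells with DMSO and 100% = cells lacking DAX-1 with DMSO; higher inhibition means more luminescence from relief of DAX-1 repression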
LXRb hcDAF ctr: LXR agonists, Gal4 luciferase reporter, confirmation, counter-screen for hcDAF-12 agonist project, cell-based, luminescence, HEK293, H. contortus campaign. shares compounds with hcDAF12 agonist. HEK293 Gal4-LXR tk-luc reporter, 24 h; normalized: DMSO 0%, positive control 100%. activation, % at 6.8 µM. 3,400 tested, under 10 active;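 active = mean percent activation of the reporter above a cutoff set as the average over tested compounds plus their standard deviation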
Target sequence (P55055 whole entry, looked up, the tested form may be a part): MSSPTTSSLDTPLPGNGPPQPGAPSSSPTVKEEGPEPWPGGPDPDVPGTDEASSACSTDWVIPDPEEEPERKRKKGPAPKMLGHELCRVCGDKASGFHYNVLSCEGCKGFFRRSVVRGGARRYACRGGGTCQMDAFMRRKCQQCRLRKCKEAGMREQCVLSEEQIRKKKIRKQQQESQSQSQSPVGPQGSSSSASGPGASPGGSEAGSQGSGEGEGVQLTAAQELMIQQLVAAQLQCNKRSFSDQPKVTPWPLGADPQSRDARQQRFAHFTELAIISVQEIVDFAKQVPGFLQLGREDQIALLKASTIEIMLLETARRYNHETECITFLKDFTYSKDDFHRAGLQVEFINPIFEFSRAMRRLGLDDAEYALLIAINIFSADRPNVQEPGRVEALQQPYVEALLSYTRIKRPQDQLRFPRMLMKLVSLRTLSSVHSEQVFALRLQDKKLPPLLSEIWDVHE
hcDAF12 ag: H. contortus DAF-12 receptor agonists, confirmation, cell-based, luminescence, HEK293, lit1-tk-luc, triplicate. AID 743032, 2013. shares compounds with hcDAF12 agonist. 3,400 tested, 61% active. HEK293 hcDAF-12 lit1-tk-luc reporter; % of Δ7-dafachronic acid response. activation, % at 6.8 µM;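 active = mean activation across triplicate tests above the threshold derived from the earlier primary screen, cut at about 5.5% in these data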;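 note: 0% = DMSO only wells and 100% = 3 µM Δ7-dafachronic acid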
* hit, by the source's call; · = no result given. This is a sample that favours compounds with a hit; in the whole collection about 4.2% have one here.

SMILES	esBAF inh	hgDAF-12 ag	Wnt bcat act	hcDAF12 agonist	ssDAF-12 act	DAX1 StAR inh	LXRb hcDAF ctr	hcDAF12 ag
O=S(=O)(N[C@@H]1CC[C@@H](CCn2cc(C3(O)CCCC3)nn2)O[C@H]1CO)c1ccc(Cl)cc1	-2	·	·	·	·	·	·	·
O=C(Nc1ccccn1)C(NS(=O)(=O)c1cccc2nsnc12)c1ccccc1 (stereo unspecified)	7	2	-2	1	-1	-1	·	·
O=[N+]([O-])c1cccc(-c2nnc(-c3ccc4c(c3)OCO4)o2)c1	·	2	-2	0	0	0	·	·
Cc1cc(NC(=O)c2cc(CC(C)C)on2)no1	31	7	-1	2	0	1	·	·
CCn1c(CNc2ccc(C(=O)O)cc2)nc2ccccc21	6	1	2	9.3*	0	0	0	2
Cc1ccc(-c2nc3cc(N)ccc3o2)cc1	-20	13*	·	9.8*	1	3.6*	2	9.2*
COc1cc(OC)c(C(=O)O/N=C(\N)c2ccc(C)cc2)cc1OC	0	-1	0	0	-1	0	·	·
Nc1c2c(nc3sc4c(c13)CCCC4)-c1ccccc1CC2	-14	10	42*	7.6*	1.1*	3	2	11*
CCc1ccc(N2NC(=O)/C(=C/C=C/c3ccco3)C2=O)cc1	·	0	3	7.7*	0	0	0	1
Nc1cccn2c(-c3ccc(Cl)c(Cl)c3)cnc12	·	10	-1	9.5*	1.1*	4.0*	1	13*
O=[N+]([O-])c1ccc(Nc2nc(Cl)nc(NCCO)n2)cc1	·	2	-3	6.8*	1	2	0	5
O=C(NCc1ccco1)c1noc2c1CCCC2	·	0	·	0	-1	-1	·	·
CCC(=O)Nc1ccc2c(c1)OC[C@H](C)N(Cc1cccc(F)c1)C[C@@H](C)[C@H](OC)CN(C)C2=O	4	·	·	·	·	·	·	·
Cc1cc2ccccc2n1CCNC(=O)c1ccc(S(=O)(=O)N2CCCCC2)cc1	-2	0	-6	7.5*	-1	1	0	0
O=C(O)c1cc(-c2ccccc2Cl)n[nH]1	·	1	·	-2	-1	0	·	·
CCCC(=O)Nc1ccc2c(c1)C(=O)N(C)C[C@H](OC)[C@H](C)CN(C)[C@@H](C)CO2	-3	·	·	·	·	·	·	·
C[C@@H]1CN([C@@H](C)CO)C(=O)Cc2cc(NS(=O)(=O)c3cn(C)cn3)ccc2O[C@H]1CN(C)S(=O)(=O)c1ccccc1	-2	·	·	·	·	·	·	·
O=C(C1CC1)N1CC[C@H]2[C@H](CO)Nc3ccc(Br)cc3[C@H]21	4	·	·	·	·	·	·	·
Oc1ccccc1C1NN=C(c2ccccc2)S1 (stereo unspecified)	1	16*	12	20*	4.2*	4.1*	2	16*
Cc1ccc(C(=O)Nc2ccc(C(=O)N/N=C/c3c[nH]c4ccccc34)cc2)cc1	·	4	7	7.3*	0	-1	0	7.2*
C(=N\Nc1ncnc2ccccc12)/c1ccccc1	70*	15*	0	8.4*	1.3*	3	1	8.5*

Screening data: PubChem, several laboratories
